From PubChem BioAssay (NCATS)
Results filed as inconclusive are left out. Entries that show only a call come without a potency. The source made the active and inactive calls. Unless noted, the call rests on the fitted dose curve; in most records, active means well fitted curve in the direction sought with a large enough effect; inconclusive means small, poorly fitted or top-dose-only effect, or another doubt; inactive means no such curve, though single readings can be large; an effect the other way counts as inactive or inconclusive.

How the values were obtained:
[1] = biological target: Mitogen-activated protein kinase 10 (Mus musculus) (UniProt Q61831); experiment: JNK3 AlphaScreen Assay (AID 530; active means well fitted curve in either direction with a large enough effect, not every such curve was filed as active;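 further: kinase came from lysate of stimulated human HepG2 cells; signal reports phosphorylation of biotinylated GST-cJun 1-79 at Ser73 with 10 µM ATP; series mostly up to about 57 µM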)
In short: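 Pre-activated (IL-1β/TNFα) JNK3 in HepG2 lysates phosphorylates biotin-GST-cJun(1-79), 10 uM ATP; anti-phospho-cJun(Ser73) AlphaScreen read at room temperature, pH 7.6 Tris buffer. Compounds pre-incubated 15 min as titrations.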

[2] = biological target: Cytochrome P450 3A4 (Homo sapiens) (UniProt P08684); experiment: qHTS Assay for Activators of Cytochrome P450 3A4 (AID 885); further: nearly all actives have a fitted effect of over 65% in size
In short: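 Steps: enzyme/substrate mix dispensed; compound added, 10 min RT; NADPH regeneration solution added, 60 min RT; luciferin detection buffer stops reaction; 20 min later luminescence measured.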

[3] = biological target: Cytochrome P450 3A4 (Homo sapiens) (UniProt P08684); experiment: qHTS Assay for Inhibitors and Substrates of Cytochrome P450 3A4 (AID 884); further: potency means the concentration at half of the fitted maximal effect; nearly all actives have a fitted effect of over 50% in size
In short: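 20 nM human CYP3A4 with 25 uM Luciferin-PPXE (at KM) in 200 mM KPO4, preincubated 10 min with compound; NADPH regeneration started a 60 min RT reaction. Luciferin detected by luminescence, normalized to 57 uM ketoconazole as full inhibition.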

Chain of Cytochrome P450 3A4 (Homo sapiens) (P08684 whole entry, looked up): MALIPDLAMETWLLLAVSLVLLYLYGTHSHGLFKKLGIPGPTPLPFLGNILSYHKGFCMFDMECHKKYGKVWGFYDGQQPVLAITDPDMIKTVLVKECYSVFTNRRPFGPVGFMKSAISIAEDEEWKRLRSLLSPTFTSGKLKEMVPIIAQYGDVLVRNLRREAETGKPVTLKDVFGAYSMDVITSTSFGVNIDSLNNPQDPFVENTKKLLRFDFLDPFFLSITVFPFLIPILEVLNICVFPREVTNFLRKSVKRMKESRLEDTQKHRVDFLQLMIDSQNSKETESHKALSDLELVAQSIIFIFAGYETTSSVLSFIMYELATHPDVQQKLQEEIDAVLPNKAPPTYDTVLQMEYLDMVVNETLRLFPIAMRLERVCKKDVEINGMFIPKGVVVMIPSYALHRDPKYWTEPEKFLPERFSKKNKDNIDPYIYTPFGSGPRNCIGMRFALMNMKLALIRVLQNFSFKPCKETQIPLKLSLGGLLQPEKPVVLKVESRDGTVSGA

Structure (SMILES)	outcome [1]	Potency [2]	Potency [3]
CC(=O)N1[C@H](C)C=C[C@]1(Cc1ccccc1)C(=O)NCc1ccccn1	inactive	inactive	
CC(=O)N1CC=CC1(CC(C)C)C(=O)NCc1ccccn1 (configuration not stated)	inactive	inactive	
COC(=O)CNC(=O)[C@@]1(C)C=C[C@@H](Cc2ccccc2)N1C(C)=O	inactive	inactive	
COC(=O)c1ccc(C(NC(=O)OCc2ccccc2)/C(=C/[C@@H](C)C(=O)NCc2ccncc2)c2cccnc2)cc1 (some centres not stated)	inactive	inactive	1.26 µM (active)
COC(=O)CNC(=O)C1(C)C=CCN1C(=O)c1ccccc1 (configuration not stated)	inactive	inactive	39.8 µM (active)
CCCCCCN(C(=O)CCCCCN1C(=O)NC(c2ccc(-c3ccccc3)cc2)C(C(=O)OCc2ccccc2)=C1C)C(C(=O)NCCCC)c1ccc(OCC(=O)O)c(C(=O)O)c1 (configuration not stated)	inactive	inactive	
COC(=O)CNC(=O)C1(C)C=CC2(CCCCC2)N1C(C)=O (configuration not stated)	inactive	inactive	
COC(=O)c1ccc(C(NC(=O)OCc2ccccc2)/C(I)=C/[C@@H](C)C(=O)NCc2ccc(OC)c(O)c2)cc1 (some centres not stated)	inactive	inactive	3.16 µM (active)
COC(=O)[C@@]1(C)C[C@@H]1[C@@H](NC(=O)[C@@]1(C)C[C@@H]1[C@@H](NC(=O)[C@@]1(C)C[C@@H]1[C@@H](NC(=O)[C@@]1(C)C[C@@H]1[C@@H](NC(=O)OCc1ccccc1)c1ccccc1)c1ccccc1)c1ccccc1)c1ccccc1	inactive	inactive	
COC(=O)N1[C@H](C)C=C[C@]1(Cc1ccccc1)C(=O)NCc1ccccn1	inactive	inactive	
COC(=O)CNC(=O)[C@@]1(C)C=C[C@@H](Cc2ccccc2)N1C(=O)OC	inactive	inactive	
CC(=O)N1[C@H](C)C=C[C@]1(Cc1ccccc1)C(=O)NCCc1c[nH]c2ccccc12	inactive	inactive	
CC(=O)N1[C@H](Cc2ccccc2)C=C[C@]1(C)C(=O)NCc1cc(F)cc(C(F)(F)F)c1	inactive	inactive	6.31 µM (active)
COC(=O)[C@@]1(C)C=C[C@@H](Cc2ccccc2)N1C(C)=O	inactive	inactive	
